Test results published in PubChem BioAssay AID1479146 (National Center for Advancing Translational Sciences (NCATS), 2020).
Results filed as inconclusive are left out. A number with no mark means an inactive call. Calls of active or inactive are those of the source. The call rests on the fitted dose curve.

test: Confirmatory qHTS for Huh7 cytotoxicity: counterscreen for inhibitors of MERS-S pseudo-typed particle cell entry; conditions: viability; series mostly up to 57.1 µM; activity change, negative = cytotoxicity: at the top concentration

Structure (SMILES) | Potency | activity change, negative = cytotoxicity
C[n+]1c2cc(N)ccc2cc2ccc(N)cc21 (tested in a mixture with another compound) | 3.83 µM (active) | –
CC(CN(C)C)CN1c2ccccc2CCc2ccccc21 (configuration not stated) | – | 2.82%
CC(=O)N1CCN(c2ccc(OC[C@H]3CO[C@](Cn4ccnc4)(c4ccc(Cl)cc4Cl)O3)cc2)CC1 | – | -7.77%
O=c1c(C2CC(c3ccc(-c4ccc(Br)cc4)cc3)Cc3ccccc32)c(O)sc2ccccc12 (configuration not stated) | – | 3.5%
CN(C)[C@@H](CCOc1cccc2ccccc12)c1ccccc1 | – | -14.8%
C/C=C(/C)C(=O)O[C@H]1C(C)=CC23C(=O)C(C=C(CO)[C@@H](O)[C@]12O)[C@H]1[C@@H](C[C@H]3C)C1(C)C (some centres not stated) | – | -30.5%
CCOc1cc2ncc(C#N)c(Nc3ccc(OCc4ccccn4)c(Cl)c3)c2cc1NC(=O)/C=C/CN(C)C | – | -7.24% [at 11.2 µM]
Cc1nnc(C(=O)NC(C)(C)c2nc(C(=O)NCc3ccc(F)cc3)c(O)c(=O)n2C)o1 | – | 0%
CCC(C)(C)C(=O)O[C@H]1C[C@@H](C)C=C2C=C[C@H](C)[C@H](CC[C@@H]3C[C@@H](O)CC(=O)O3)[C@H]21 | – | 0%
c1ccc2c(c1)Sc1ccccc1N2CC1CN2CCC1CC2 (configuration not stated) | 30.4 µM (active) | –
Nc1ccn([C@@H]2O[C@H](CO)[C@@H](O)C2(F)F)c(=O)n1 | – | -18.8%
Cc1cc(C(C#N)c2ccc(Cl)cc2)c(Cl)cc1NC(=O)c1cc(I)cc(I)c1O (configuration not stated) | – | -19.4%
C[C@]12CC[C@H](O)C[C@H]1CCC1C2CC[C@]2(C)[C@@H](c3ccc(=O)oc3)C[C@H]3O[C@]132 (some centres not stated) | 15.2 µM (active) | –
CC[C@@H]([C@H](C)O)n1ncn(-c2ccc(N3CCN(c4ccc(OC[C@@H]5CO[C@@](Cn6cncn6)(c6ccc(F)cc6F)C5)cc4)CC3)cc2)c1=O | – | -5.11%
CCn1cc(C(=O)O)c(=O)c2cc(F)c(N3CCNC(C)C3)c(F)c21 (configuration not stated) | – | 0%
COc1cc(N)c(Cl)cc1C(=O)NC1CCN(CCCOc2ccc(F)cc2)CC1OC (configuration not stated) | – | -20%
CCCCN=C(N)N=C(N)N | – | 0.478%
CCN1CCN(Cc2ccc(Nc3ncc(F)c(-c4cc(F)c5nc(C)n(C(C)C)c5c4)n3)nc2)CC1 | 8.57 µM (active) | –
O=c1ccc2ccccc2o1 | – | 0%
Cc1cn([C@H]2C[C@H](N=[N+]=[N-])[C@@H](CO)O2)c(=O)[nH]c1=O | – | -4.83%
CC(C)C(=O)Oc1ccc(CO)cc1[C@H](CCN(C(C)C)C(C)C)c1ccccc1 | – | -16.1%
N=C(N)c1ccc(OCCCCCOc2ccc(C(=N)N)cc2)cc1 | – | -28.4%
CC(C)(C)NC(=O)[C@H]1CC[C@H]2[C@@H]3CC[C@H]4NC(=O)C=C[C@]4(C)[C@H]3CC[C@]12C | – | -4.87%
C=CC1(C)CC(=O)C2(O)C(C)(O1)C(OC(C)=O)C(OC(=O)CCN(C)C)C1C(C)(C)CCC(O)C12C (configuration not stated) | – | -10.2%
Cc1c(N)nc(C(CC(N)=O)NCC(N)C(N)=O)nc1C(=O)NC(C(=O)NC(C)C(O)C(C)C(=O)NC(C(=O)NCCc1nc(-c2nc(C(=O)NCCCN[C@@H](C)c3ccccc3)cs2)cs1)C(C)O)C(O[C@@H]1O[C@@H](CO)[C@@H](O)[C@H](O)[C@@H]1O[C@H]1O[C@H](CO)[C@@H](O)[C@H](OC(N)=O)[C@@H]1O)c1cnc[nH]1 (some centres not stated) | – | -9.73%
COc1c(OCCCN2CCOCC2)ccc2c3n(c(=NC(=O)c4cnc(N)nc4)nc12)CCN3 | – | -10.8% [at 11.2 µM]
C=C1c2c(Cl)ccc(O)c2C(O)=C2C(=O)[C@@]3(O)C(O)=C(C(N)=O)C(=O)[C@@H](N(C)C)[C@@H]3[C@@H](O)[C@H]12 | – | -20.1%
